Inconclusive results are not listed. Calls of active or inactive are those of the source. Calls come from the whole dose curve; as a rule, active = well fitted inhibition curve with a large enough effect; inconclusive = small, poorly fitted or top-dose-only effect; inactive = flat fitted curve, though single readings scatter.
% is set by controls: 0 for no effect and ±100 for the full control effect.

The assay in a line: P-glycoprotein substrates identified in KB-8-5-11 adenocarcinoma cell line, qHTS therapeutic library screen (AID 1346987). Note: nearly all actives have a fitted effect of over 65% in size. The following applies: KB-8-5-11 (P-gp overexpressing) viability, CellTiter-Glo, 72 h; series mostly up to 44.5 µM; activity change, negative = cytotoxicity: at the top concentration. A digest of the protocol: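 KB-8-5-11, a colchicine-selected P-gp-overexpressing KB-3-1 subline, was grown without colchicine for the assay. Cells were seeded at 500 cells/well, dosed in concentration-response and incubated 72 h at 37 degree C, 5% CO2. Viability was read by CellTiter-Glo luminescence.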
Background: In qHTS, concentration-response curves come from the screen itself.
With `Nc1ncnc2c1C(=O)N(c1ccc(C3CCC(CC(=O)O)CC3)cc1)CCO2` (stereo not given), the call was inactive.

Take `CC1=CC23[C@H](C=C(C(=O)O)[C@@H]2COC(=O)[C@]3(O)CO)[C@@H]1C` (stereo not given in full): the “activity change, negative = cytotoxicity” value is 2.83% (inactive).

In the case of `COc1ccc2c(c1)C=C1Cn3c-2c(C2CCCCC2)c2ccc(cc23)C(=O)NS(=O)(=O)N(C)CCOCCN(C)C1=O`, the “activity change, negative = cytotoxicity” value was -6.99% (inactive).

As for `CC1=C2C[C@@]3(C)[C@@H](CCC[C@@H]3C)C[C@@]2(O)OC1=O`, the “activity change, negative = cytotoxicity” value was 3.7% (inactive).

For `OC[C@H]1O[C@@H](O[C@H]2[C@H](O)[C@@H](CO)O[C@@H](OCc3ccccc3)[C@@H]2O[C@@H]2OC[C@](O)(CO)[C@H]2O)[C@H](O)[C@@H](O)[C@@H]1O`, the “outcome” value was “inactive [at 17.3 µM]”.

As to `CC(O)C(O)/C=C/C=C/C(=O)O[C@@H]1C=C(C(=O)O)[C@](O)(CO)[C@@]2(C)CCCC(C)(C)[C@H]12` (stereo not given in full), the “activity change, negative = cytotoxicity” value was 2.09% [at 17.3 µM] (inactive).

Take `CC1OC(O[C@H]2CC[C@@]3(C)C(CC[C@]4(C)C3CC=C3C5CC(C)(C)CC[C@]5(C(=O)OC5OC(CO)C(OC6OCC(OC7OCC(O)C(O)C7O)C(O)C6O)C(O)C5O)CC[C@]34C)C2(C)C)C(O)C(O)C1OC1OC(CO)C(O)C(OC2OC(CO)C(O)C(O)C2O)C1O` (stereo not given in full): the outcome was “inactive [at 9.29 µM]”.

With `CC1(C)CCC[C@]2(C)C1CC=C(CO)[C@H]2CC/C(=C/CO)CO` (stereo not given in full), the “activity change, negative = cytotoxicity” value is 8.45% (inactive).

Take `CC(=O)O[C@H]1[C@H](OC(=O)C(C)C)[C@]2(C)OC3(CC[C@]2(C)[C@H]2CCC[C@]4(CO4)[C@]12C)COC(=O)C3` (stereo not given in full): the “outcome” value was “inactive [at 17.3 µM]”.

Regarding `CC(=O)NC1C(OC2CCC3(C)C(CCC4(C)C3CC=C3C5CC(C)(C)CCC5(C(=O)O)C(O)CC34C)C2(C)C)OC(CO)C(O)C1O` (stereo not given), the “activity change, negative = cytotoxicity” value was -5.63% [at 17.3 µM] (inactive).
